Test results taken from PubChem BioAssay AID1347076 (National Center for Advancing Translational Sciences (NCATS), 2019).
Where “and” joins values, the source holds several entries; their conditions need not be identical. Equal entries are not always repeated. About 13,000 (3.2%) of roughly 400,000 compounds were called active. Not shown: some 18% with an inconclusive outcome. The sample as a whole holds a higher share of actives than the screen did. Values without a mark were called inactive. Calls follow the shape of the dose curve; as a rule, active = well fitted cell-killing curve with a large enough effect; inconclusive = small, poorly fitted or top-dose-only effect, or effect the other way; inactive = flat fitted curve, though single readings scatter.

Assay: qHTS assay for MDR1-selective chemotherapeutics: Primary screen using the drug-selected MDR subline cells KB-V1; also: nearly all actives have a fitted effect of over 60% in size
Details: KB-V1 MDR cells viability, CellTiter-Glo, 72 h; series mostly up to 46.1 µM; activity change, negative = cytotoxicity: at the top concentration
How it was run: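 Cytotoxicity via CellTiter-Glo luminescence after 72 h compound exposure at 37 degrees C. Cells: drug-selected KB-V1 line, DMEM phenol-red free plus 10% FBS. Compounds tested at multiple concentrations; normalized data fitted to concentration-effect curves.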
% is scaled to controls: 0 for no effect and ±100 for the full control effect; potency is read from the fitted curve at half-maximal effect.

Point of comparison: `CCC(C)CN1C(=O)CN(S(C)(=O)=O)CC1(C)C(=O)Nc1ccc2c(c1)OCCO2` (stereo not given), “activity change, negative = cytotoxicity” value -11.8%. Against it:
- COc1cc(C2CC(=O)Oc3cc(OC)c(OC)c(OC)c32)cc(OC)c1OC (stereo not given) — higher, -0.0159%
- COc1cc(OC)c2c(c1)OC(=O)CC2c1cc(OC)c(OC)c(OC)c1 (stereo not given) — higher, 6.5%
- Cc1nn(C)c2c1c(C(F)(F)F)cc(=O)n2C(C)C(=O)NCc1ccc(Cl)cc1 (stereo not given) — higher, 4.71%
- Cc1cccc(-c2cnc(C(O)c3ccc4ccccc4c3)[nH]2)c1 (stereo not given) — higher, -2.55%
- Cc1cc(Nc2ccc(C(=O)N3CCCCC3)cc2)c2cccc(C)c2n1 — lower, -12.8%
- O=C(Cc1ccc([N+](=O)[O-])cc1)Nc1ccc(C(=O)N2CCOCC2)cc1 — lower, -16.5%
- Cc1ccccc1NC(=O)Cc1nc(COC(=O)CNC(=O)c2ccc(Cl)cc2Cl)cs1 — higher, 19.5%
- CS(=O)(=O)/C(C#N)=C/c1cccn1S(=O)(=O)c1ccc([N+](=O)[O-])cc1 — higher, 14.5%
- COc1ccc(C(C)(O)c2nc(-c3ccc(C)c(C)c3)cs2)cc1 (stereo not given) — higher, 8.75%
- COc1cccc(Nc2nc(N)c([N+](=O)[O-])c(NCc3ccco3)n2)c1 — higher, -1.12%
- COCCNc1nc(N)c([N+](=O)[O-])c(NCCO)n1 — higher, 3.27%
- Cc1cccc(S(=O)(=O)N(C)C[C@@H]2OCc3cnnn3CCCC(=O)N([C@H](C)CO)C[C@@H]2C)c1 — higher, 1.87%
- CCc1ccccc1OCCSc1nc(-c2cccs2)nc2cc(=O)[nH]n12 — higher, -1.44%
- Cc1nnc(SCC(=O)NCc2ccccc2Cl)c2nn(-c3ccccc3)c(C)c12 — higher, -5.48%
- CNC(=O)C[C@H]1C(=O)N(c2ccc(OC)cc2)C[C@@H]1Cc1ccccc1 — lower, -17.1%
- C[C@H]1CN(c2ccc(Br)cc2)C(=O)[C@@H]1CC(=O)Nc1ccc(Br)cc1 — higher, -5.07%
- O=C(NCc1cccnc1)c1cc(C2CCCCN2C(=O)CCc2ccccc2)on1 (stereo not given) — higher, -5.51%
- CCOC(=O)N1CCN(S(=O)(=O)c2ccc(OC)cc2)CC1 — higher, -6.07%
- NC(=O)c1ccccc1N(Cc1ccccc1)S(=O)(=O)c1ccccc1 — higher, 0%
- COc1ccc(N(CC(=O)N2CCCCCC2)S(=O)(=O)c2ccccc2)cc1 — lower, -14.8%
- COc1ccc(C)cc1N(CC(=O)N1CCCC1)S(=O)(=O)c1ccccc1 — higher, -5.7%
- CC1CCCCN1Cc1c(O)ccc2c(=O)c(-c3cccc(Cl)c3)c(C(F)(F)F)oc12 (stereo not given) — higher, 10.4%
- CCC1CN(S(=O)(=O)c2cc(-c3cc(C)no3)ccc2C)c2cc(C)ccc2O1 (stereo not given) — lower, -17%
- C[C@@H]1CN([C@H](C)CO)C(=O)CCCn2nncc2CO[C@@H]1CN(C)S(=O)(=O)c1cccc(C#N)c1 — lower, -22.1%
- Cc1csc(NCC(=O)c2c[nH]c3ccccc23)n1 — lower, -17.4%
- COc1ccc(-c2nc3c4ccccc4n(CC(=O)Nc4ccc(C(C)=O)cc4)c(=O)n3n2)cc1 — higher, 17.9%
- COc1ccc(/C=C(\NC(=O)c2ccc(OC)c(OC)c2)C(=O)NCCc2c[nH]c3ccccc23)cc1 — lower, -26.9%
- COc1ccc(C(C(O)C(=O)c2c[nH]c3ccccc23)N2CCN(c3ccccc3)CC2)cc1 (stereo not given) — higher, -8.03%
- O=C(CC[C@H]1O[C@@H](n2ccc(=O)[nH]c2=O)[C@H](O)[C@@H]1O)N[C@H](Cc1ccccc1)C(=O)NCc1ccco1 — higher, 3.99%
- Oc1c(C(c2ccc(F)cc2)N2CCN(Cc3ccccc3)CC2)sc2nc(-c3ccco3)nn12 (stereo not given) — higher, -1.49%
- COC(=O)c1ccc(Cn2c(SCC(=O)N(C)c3ccccc3)nc3ccccc32)cc1 — higher, 4.47%
- C#CCNC(=O)C[C@@H]1C[C@@]2(C(=O)OCC)CCCC=C2N(Cc2ccco2)C1=O — higher, 0%
- COc1cc(C(=O)N(Cc2ccc(N(C)C)cc2)C2CCS(=O)(=O)C2)cc(OC)c1OC (stereo not given) — higher, 11.3%
- COc1cc(C(=O)N(Cc2ccc(C(C)C)cc2)C2CCS(=O)(=O)C2)cc(OC)c1OC (stereo not given) — lower, -15.3%
- CCCCCCN1CCN(C2CN(Cc3cn(Cc4ccc(F)cc4)nn3)S(=O)(=O)C2)CC1 (stereo not given) — higher, 14.9%
- CC(C)(C)OC(=O)N(Cc1ccccc1)Cc1ccc(OCc2cccc(NC(=O)c3ccccc3)c2)cc1 — higher, -2.42%
- N#Cc1ccccc1NC(=O)c1cccc(COc2ccc(Cl)cc2Cl)c1 — higher, 0.166%
- COc1ccccc1C(=O)NC(=S)Nc1ccc(N2CCOCC2)cc1 — higher, -7.19%
- Cc1cccc(C(=O)NC2CCN(CC(=O)Nc3cccc(Cl)c3)CC2)c1 — lower, -32.8%
- CCc1nc2ccc(C(=O)Nc3cccc(OC)c3)cn2c1N(CCC(C)C)CCN(C)C — higher, 3.09%
- O=C(Nc1cccc2cccnc12)c1cccc(Cl)c1 — higher, 16.8%
- COc1c(Cl)cc(Cl)cc1C(=O)Nc1cccc2cccnc12 — higher, -0.513%
- COc1ccc(/C=C/c2ccccn2)cc1OC — higher, -2.57%
- Cc1ccc(NC(=O)c2cc3ccccc3o2)cc1 — higher, 5.73%
- CN(C)C(CNC(=O)Cc1ccc([N+](=O)[O-])cc1)c1ccccc1 (stereo not given) — higher, -10.5%
- O=C(Nc1cc(Br)ccc1F)c1nc[nH]c1C(=O)NCc1ccccc1 — higher, -9.49%
- CCCCOC(=O)/C(C#N)=C/c1ccc(-c2cccc(C(F)(F)F)c2)o1 — higher, 9.63%
- O=C1NC(c2cc3c(cc2Cl)OCO3)Oc2ccccc21 (stereo not given) — higher, 0.321%
- CCOc1ccc(CNCc2c(C(=O)O)c(C)n(Cc3cccc(OC)c3)c2C)cc1OC — higher, 0%
- O=C(C=CC(=O)Nc1ccc(F)cc1F)Nc1ccc(F)cc1F — higher, 1.29%
- Cc1ccc(C(=O)OCC(=O)NC2CCCCCCC2)cc1C — higher, 17.9%
- O=C(CCCN1C(=O)c2cccc3cccc(c23)C1=O)N1CCN(Cc2ccc3c(c2)OCO3)CC1 — higher, 4.42%
- O=C(c1cccs1)N1CCN(Cc2ccc3c(c2)OCO3)CC1 — lower, -13.2%
- C/C(=N\N)c1c(-c2ccccc2)c2cc(Br)ccc2[nH]c1=O — higher, 10.2%
- O=[n+]1c2c(n([O-])c3cc(Br)ccc31)CCC2 — higher, 0%
- COC(=O)C(Cc1c[nH]c2ccccc12)NC(=O)CCNC(=O)c1ccco1 (stereo not given) — higher, 27.7%
- COc1cc2nc(C#Cc3nc4cc(OC)c(OC)cc4[nH]3)[nH]c2cc1OC — higher, 4.7%
- COc1ccc(C2NC(=O)c3ccccc3N2)cc1 (stereo not given) — higher, 0%
- C=CCOc1cccc(C2NC(=O)c3ccccc3O2)c1 (stereo not given) — higher, -7.2%
- CCCNC(=O)C1(C)CCN1C(=O)C1(c2ccccc2)CC1 (stereo not given) — higher, -1.84%
- Cc1c(CN2CCC(C)CC2)c(=O)n(-c2ccccc2)n1C — higher, -7.43%
- Cc1cccc(N2CCN(c3c(CN4CCCC4)c(=O)oc4ccccc34)CC2)c1C — higher, 13.2%
- CSCCC(NC(N)=O)C(=O)N(C)CC(=O)Nc1ccc(C)cc1 (stereo not given) — higher, 1.58%
- CSCCC(NC(=O)COc1ccccc1)C(=O)Nc1ccc(C)cc1 (stereo not given) — lower, -12.8%
- O=C1[C@H]2[C@@H](c3ccc(C(F)(F)F)cc3)N[C@]3(CCCN(Cc4ccc(Br)cc4)C3=O)[C@H]2C(=O)N1Cc1ccccc1 — higher, -1.88%
- COc1ccc(C(=O)NCC(c2ccc(N(C)C)cc2)N2CCc3ccccc32)c(OC)c1 (stereo not given) — higher, 14.2%
- COc1cccc(CNC(=O)c2nnn(CC(=O)Nc3cc(Cl)ccc3C)c2N)c1 — higher, 2.29%
- Nc1c(C(=O)Nc2ccc3c(c2)OCCO3)nnn1Cc1ccccc1 — lower, -12.8%
- CCS(=O)(=O)N1CCc2cc(C(=O)NCc3ccc(OC)cc3)ccc21 — higher, 3.83%
- COc1ccc(-c2c(C)c3ccc(O)c(CN4CCN(C)CC4)c3oc2=O)cc1OC — higher, 1.72%
- Cc1ccc(Oc2c(C(F)(F)F)oc3c(CN4CCCCC4)c(O)ccc3c2=O)cc1 — higher, -0.449%
- Cc1ccc(S(=O)(=O)N[C@H]2CCC[C@@H]2O)cc1 — higher, 2.83%
- CCn1ncc(C2=NOC(C(=O)N3CCN(c4ccccc4)CC3)C2)c1C (stereo not given) — higher, -4.05%
- COc1cc(NC(=O)C2CC(c3ccccc3O)=NO2)c(OC)cc1Cl (stereo not given) — higher, 0.517%
- COc1cccc(CNC(=O)C(NS(=O)(=O)c2ccc3nc(C)sc3c2)C(C)C)c1 (stereo not given) — lower, -18.7%

In the case of `COc1cc(C2c3cc4c(cc3C(O)C3COC(=O)C23)OCO4)cc(OC)c1OC` (stereo not given), the Potency is reported as 4.11 µM (active) and 231 nM (active).
For `Cc1ccccc1-c1ccc(Nc2ccc(C(=O)N3CCOCC3)cc2)nn1`, the Potency was 14.6 µM (active).
With `CN(c1ccccc1)c1nc(N)c([N+](=O)[O-])c(NCc2ccco2)n1` the Potency was 20.6 µM (active).
In the case of `CCOC(=O)N1CCN(C(=O)c2ccccc2N(Cc2ccccc2)S(=O)(=O)c2ccc(OC)cc2)CC1`, the Potency is reported as 20.6 µM (active).
In the case of `CCOC(=O)N1CCN(C(=O)CN(c2ccc(C)c(C)c2)S(=O)(=O)c2ccccc2)CC1`, the Potency is reported as 1.16 µM (active).
In the case of `COc1ccc(/C=C(\C#N)c2c[nH]c3ccccc23)cc1`, the Potency is reported as 1.3 µM (active).
For `COCCCNC(=O)CNC(=S)N(Cc1cc(OC)c(OC)c(OC)c1)C1CCCC1`, the Potency was 20.6 µM (active).
For `CC(C)c1cc(C(N)=O)c(NC(=O)c2cccc(COc3ccc(Br)cc3)c2)s1`, the Potency was 20.6 µM (active).
In the case of `CC(=O)/C(=N\Nc1ccc(Cl)cc1Cl)Sc1cccc2cccnc12`, the Potency is reported as 18.4 µM (active).
With `CN(C)C(CNC(=O)c1cc2ccccc2o1)c1ccccc1` (stereo not given) the Potency was 16.4 µM (active).
For `O=C1OCC2=C1C(c1ccc(Cl)cc1)c1cc3c(cc1O2)OCO3` (stereo not given), the Potency was 23.1 µM (active).
For `O=C(Nc1cccc2ccccc12)N1CCN(Cc2ccc3c(c2)OCO3)CC1`, the Potency was 16.4 µM (active).
With `O=C1CCCc2c1[nH]c1ccc(Br)cc21` the Potency was 0.517 µM (active).
With `O=C1NC(c2cccc(Cl)c2)Nc2ccccc21` (stereo not given) the Potency was 8.2 µM (active).
For `Cc1cccc(N2CCN(Cc3c(C)n(C)n(-c4ccccc4)c3=O)CC2)c1C`, the Potency was 18.4 µM (active).
In the case of `CSCCC(NC(=O)COc1ccccc1)C(=O)N(C)CC(=O)Nc1ccc(C)cc1` (stereo not given), the Potency is reported as 16.4 µM (active).
In the case of `Nc1c(C(=O)NCc2ccccc2)nnn1Cc1cccc(Cl)c1`, the Potency is reported as 9.2 µM (active).
For `O=c1oc2c(CN3CCCCC3)c(O)ccc2c2c1CCCCC2`, the Potency was 5.8 µM (active).
With `CCn1ncc(C2=NOC(C(=O)Nc3ccccc3C(=O)OC)C2)c1C` (stereo not given) the Potency was 18.4 µM (active).
